High-throughput results deposited in PubChem by Paczesny and Yang Labs, IUPUI and University of Michigan.
ST2 inh: inhibitors of human ST2 (IL1RL1) binding to IL-33, primary screen, biochemical, AlphaLISA; inhibition, % for hits at 17 µM; AlphaLISA ST2-Fc/biotin-IL-33 interaction, 1 h; Interleukin-1 receptor-like 1 (Homo sapiens), Q01638; 78,000 compounds, 2.3% hits; AID 1259354, 2018; in the data active = inhibition above about 30%
Target sequence (Q01638 whole entry, looked up): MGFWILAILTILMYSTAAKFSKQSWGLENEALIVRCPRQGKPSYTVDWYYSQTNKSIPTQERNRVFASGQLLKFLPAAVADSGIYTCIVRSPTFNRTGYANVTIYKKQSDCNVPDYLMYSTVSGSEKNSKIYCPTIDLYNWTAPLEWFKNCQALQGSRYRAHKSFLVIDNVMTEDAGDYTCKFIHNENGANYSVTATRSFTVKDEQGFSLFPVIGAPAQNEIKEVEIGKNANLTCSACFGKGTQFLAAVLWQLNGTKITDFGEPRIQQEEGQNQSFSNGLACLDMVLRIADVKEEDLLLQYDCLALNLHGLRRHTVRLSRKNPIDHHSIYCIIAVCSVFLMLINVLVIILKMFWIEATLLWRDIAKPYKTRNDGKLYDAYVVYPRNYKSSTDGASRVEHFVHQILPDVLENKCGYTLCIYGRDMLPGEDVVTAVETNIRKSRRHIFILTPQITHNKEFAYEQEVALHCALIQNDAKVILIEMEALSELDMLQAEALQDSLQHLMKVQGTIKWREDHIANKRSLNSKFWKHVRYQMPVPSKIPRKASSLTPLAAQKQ
Numbers without * were called inactive; i = inactive; ! = not confirmed by another sample. This excerpt belongs to a sample that is enriched for hits.

SMILES	ST2 inh
COc1ccc(Nc2ccccc2)c(C)c1	37.0%*
COCCC(=O)NC1CCCN(CCc2ccccc2)C1 (stereo unspecified)	i
CC1CCc2c(sc(NC(=O)c3cc(=O)c4ccccc4o3)c2C#N)C1 (stereo unspecified)	i
CCN(CC)S(=O)(=O)c1ccc(C(=O)N=c2sc3ccccc3n2C)cc1	i
CCN(C/C=C/c1ccccc1)C(=O)c1ccc(Cl)cc1OC	i
N#Cc1nc(COc2ccccc2Cl)oc1N1CCCC1	73.0%*
CCn1c2ccccc2c2cc(CN3CCCN(C)CC3)ccc21	i
Nc1ccc(Oc2ccc3c(c2)C(=O)N(CCO)C3=O)cc1	i
O=C(c1cn(CCc2ccccc2)nn1)N1CCCC1c1nc2ccc(F)cc2[nH]1 (stereo unspecified)	i
Cn1c(Br)nc2c1c(=O)n(Cc1ccccc1)c(=O)n2C	i
O=C1c2cccnc2C(Nc2ccc(F)cc2F)N1Cc1ccco1 (stereo unspecified)	i
CCCCOc1ccc(/C=c2\sc3ncnn3c2=O)cc1OC	i
Nc1nc(-c2ccc([N+](=O)[O-])cc2)cs1	i
COc1ccc(/C=C2/C(=O)N(c3ccc(Cl)c(Cl)c3)N=C2C)cc1OC	65.0%*
Cc1ccc(N(C(=O)c2ccc(F)cc2)C2C=CS(=O)(=O)C2)cc1C (stereo unspecified)	i
N#C/C(=C\Nc1ccc(S(N)(=O)=O)cc1)c1nc(-c2ccccc2)cs1	i
Cc1ccccc1C(=O)N1CCN(c2ccc([N+](=O)[O-])c(NCCc3ccccc3)c2)CC1	i
COc1cc(-c2ncnn2-c2sc3c(c2C#N)CCCCC3)cc(OC)c1OC	i
Cc1nc(C)n(CCNC(=O)CC2COCCN2)n1 (stereo unspecified)	i
CC(Oc1ccccc1)C(=O)N(c1ccc(C(C)C)cc1)C1C=CS(=O)(=O)C1 (stereo unspecified)	i
COc1ccc(C(=O)N2CC[C@@H](CC(=O)O)[C@@H](CCN3CCCN(C(C)=O)CC3)C2)cc1	39.0%*
CCOc1ccc(/C=C(\C#N)c2nc(-c3ccc(OCC)cc3)cs2)cc1	33.0%*
CN(CCc1ccccn1)c1ncccc1CNC(=O)c1n[nH]c2c1CCCC2	i
CCC(Sc1nc(C)cc(C)n1)C(=O)Nc1cc(C)on1 (stereo unspecified)	i
COc1ccc(C(=O)Nc2ccc3nn(-c4ccc(Cl)cc4)nc3c2)cc1	37.0%*
SMILES	ST2 inh
CCOCCN1CCC(=O)N(Cc2ccccc2)C(CC)C1 (stereo unspecified)	i
c1nc(Nc2ccc(N3CCCCC3)cc2)c2c3c(sc2n1)CCCC3	58.0%*
Cc1cc(C=O)c(C)n1-c1ccc(C(=O)O)c(Cl)c1	i
O=C(CN1CCN(Cc2ccccc2)S1(=O)=O)NCc1ccccc1	i
COc1ccc(-c2nc3s/c(=C\c4ccc(OC)c(OC)c4)c(=O)n3n2)cc1	38.0%*
CC(=O)Nc1ccc(Oc2nc(C)nc3sc4c(c23)CCC4)cc1	i
N#Cc1cc(C#N)c(SCc2ccc([N+](=O)[O-])cc2)nc1N	i
CCCn1c(Br)nc2c1c(=O)[nH]c(=O)n2C	i
Nc1ccc(S(=O)(=O)N2CCCCC2)cc1	i
O=C(Nc1cccc2nccnc12)c1ccccc1	i
CCOCCOC(=O)C1=C(C)NC2=C(C(=O)C(C(=O)OC)C(C)C2)C1c1ccc(O)cc1 (stereo unspecified)	i
CC(C)(C)NCc1ccc([N+](=O)[O-])cc1	i
Cc1ccc(/C=C2/SC(N3CCC(C)CC3)=NC2=O)o1	30.0%*
CCOc1c(C)cc(S(=O)(=O)N2CCN(c3nc(C)cc(N4CCCCC4)n3)CC2)cc1C	i
C[C@@H]1C(=O)O[C@H]2[C@H]1CC[C@@]1(C)Cc3sc(Nc4ccc(C(=O)O)cc4)nc3[C@@H](C)[C@H]21	85.0%*
CS(=O)(=O)N1CCN(C(=O)c2cccs2)[C@@H](C(=O)N[C@@H](CC2CCCCC2)C(N)=O)C1	i
C=C(C)Cn1c(C(C)NC(=O)COC)nc2ccccc21 (stereo unspecified)	i
Cc1[nH]c2c(C)ccc(C)c2c1CC(=O)N1CC[C@H](CO)[C@H](O)C1	i
O=C(CCC(=O)N1C[C@@H]2CC[C@H]1C2)NC1CCCCCCC1	i
OCCN(Cc1ccccc1)Cc1ccccc1F	i
COc1ccc(NC(=O)C(C)(C)C)cc1	i
COc1cc(/C=C2\Sc3ccccc3C2=O)cc([N+](=O)[O-])c1O	30.0%*
CCCCOc1ccc(-c2nc3s/c(=C\c4cccs4)c(=O)n3n2)cc1	i
CCN(CC)CCCNC(=O)c1c[nH]n2c(=O)c(Cc3ccc(Cl)cc3)c(C)nc12	i
Cc1cc(C)cc(-n2c(CN3CCN(C(=O)Nc4ccc5c(c4)CCC5)CC3)nc3cccnc32)c1	i
SMILES	ST2 inh
Cc1cc2c(c(=O)o1)C(c1ccc(OCc3ccccc3)cc1)C(C#N)=C(N)O2 (stereo unspecified)	i
Brc1ccc2nc(-c3ccccn3)c(Nc3ccccc3)n2c1	i
COc1ccccc1NC(=O)NCC1CCCN(Cc2cnc[nH]2)C1 (stereo unspecified)	i
CCCOc1ccc(-c2nn(-c3ccccc3)cc2/C=c2\sc3nc(=O)c(C)nn3c2=O)cc1	i
C=CCN(CC=C)S(=O)(=O)c1ccc(C(=O)Nc2nc3ccc4ccccc4c3s2)cc1	i
Cn1c(=O)c2cc(S(=O)(=O)Nc3ccc(F)c(Cl)c3)ccc2n(C)c1=O	i
N#Cc1nc(-c2ccc(Cl)cc2)oc1NCc1ccco1	35.0%*!
CN1C(=O)Cc2cc(S(=O)(=O)CCC(=O)N3CCN(c4ccccc4F)CC3)ccc21	i
Cc1cccc(C2=N/C(=C\c3ccc(N(C)C)cc3)C(=O)O2)c1	39.0%*
Cc1nc2ccc3nc(NC(=O)c4cccc(Br)c4)sc3c2s1	i
O=[N+]([O-])c1ccc(N2CCN(CCc3ccccc3)CC2)cc1	i
COc1ccccc1/C=C/C1=NC(=C\c2ccc(C(C)C)cc2)/C(=O)O1	45.0%*
O=C1NC(=Nc2ccccc2)SC1(CO)CO	i
O=c1ccccn1Cc1cn2ccccc2n1	i
O=C(CCCCCN1C(=O)c2ccccc2C1=O)Nc1ccc(Cl)cc1	i
Cc1cc2c(cc1O)NC(=O)CC2c1cc(=O)n2c3c(cccc13)CCC2 (stereo unspecified)	i
CCSC1=N/C(=C\c2ccc(C(=O)O)cc2)C(=O)S1	i
COc1ccccc1NC(=O)C1c2cc(OC)c(OC)cc2C(=O)N(C)C1c1cccs1 (stereo unspecified)	i
COc1cccc(C(=O)NCCN2CCN(c3ccccc3)CC2)c1	i
O=C(Cc1ccccc1)Nc1ccc(I)cc1Cl	i
O=C(NC[C@H]1O[C@@H](CO)[C@@H](O)[C@H]1N1CCN(c2ccc(F)cc2)CC1)c1cccs1	74.0%*
Cc1ccc(O)c(CN2CCC(CCn3cccn3)CC2)c1	i
Cc1ccc(CCN2CC(C(=O)N3CCN(C)CC3)CC2=O)cc1 (stereo unspecified)	i
CC(=O)NC(=O)c1cc2cc(Br)ccc2oc1=Nc1ccc(C#N)cc1	32.0%*
COc1cccc(C2C(C#N)=C(N)Oc3c2c(=O)n(C)c(=O)n3C)c1 (stereo unspecified)	i
NC(=O)c1oc2ccccc2c1NC(=O)c1ccco1	i
C[C@H](C(=O)NCCN1CCOCC1)C1CC[C@@]2(C)Cc3sc(-c4ccccc4)nc3[C@@H](C)[C@@H]2[C@H]1O (stereo partly specified)	i
COc1ccccc1OCCCOc1ccc(/C=C2/C(=N)N3C=CSC3=NC2=O)cc1OC	34.0%*
CCOc1ccc(C2CC(c3ccccc3OC)n3ncnc3N2)cc1 (stereo unspecified)	i
